Results published in PubChem BioAssay.
Values joined by “and” are separate entries in the source; they are usually repeats but may differ in a detail not shown here. Identical values can stand only once. Active and inactive are the calls of the source. Unless noted, how the calls were made is not given here.

Experiments:
[1] = resazurin metabolic signal in HepG2 cells – cell-based, resazurin fluorescence, 24 h, PK04 Diversity Set, profiling panel (AID 1172); conditions: HepG2 viability, higher = more signal
[2] = budding yeast growth changes without added modifier – OD600, strain BY4716, 24 h, basal condition, primary screen (AID 1173); conditions: S. cerevisiae BY4716 growth, OD600, 24 h; higher = more signal, called active from +8 up or from −8 down
[3] = viability profiling in MM1S myeloma cells – cell-based, resazurin fluorescence, basal, 24 h, PK04 Diversity Set, profiling panel (AID 1174); conditions: higher = more signal, called active from +8 up or from −8 down;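 further: MM1S multiple myeloma cell line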
[4] = target: Dihydroorotate dehydrogenase (quinone), mitochondrial (Plasmodium falciparum (isolate 3D7)) (UniProt Q08210); assay: inhibition of P. falciparum DHODH – biochemical, C-terminal His tag, absorbance 600 nm, primary screen (AID 1175); conditions: PfDHODH enzyme, DCIP absorbance 600 nm; higher = more signal, called active from +8 up or from −8 down;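 further: recombinant parasite enzyme with a five histidine tag at its C terminus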
[5] = inhibition of PAO1 biofilm formation – strain PAO1, LB-PBS medium, absorbance 600 nm, primary screen (AID 1176); conditions: P. aeruginosa PAO1 growth/biofilm, A600, 12 h; higher = more signal
[6] = growth modulation of vineyard yeast isolate – strain RM11-1a, OD600, basal, 24 h, primary screen (AID 1177);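 further: cultures grown under basal conditions with no added stressor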; conditions: S. cerevisiae RM11-1a growth, OD600, 24 h; higher = more signal, called active from +8 up or from −8 down
[7] = growth of efflux-deficient E. coli DRC39 – strain DRC39, OD650, 24 h, E. coli filamentation inducers, primary screen (AID 1178);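 further: growth measured as culture turbidity by optical density at 650 nm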; conditions: E. coli DRC39 acrAB, higher = more signal, called active from +8 up or from −8 down
[8] = growth of efflux-deficient E. coli DRC39 – strain DRC39, OD650, 48 h, E. coli filamentation inducers, primary screen (AID 1179);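 further: screen aims at cell division blockers that make cells filament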; conditions: E. coli DRC39 delta-acrAB growth, higher = more signal, called active from +8 up or from −8 down
[9] = viability profiling in RPMI8226 myeloma cells – cell-based, resazurin fluorescence, basal, 24 h, PK04 Diversity Set, profiling panel (AID 1180); conditions: higher = more signal;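 further: RPMI8826 multiple myeloma cell line at 5000 cells per well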
[10] = target: E3 ubiquitin-protein ligase XIAP (Homo sapiens) (UniProt P98170); assay: small molecules binding XIAP protein – biophysical, small-molecule microarray, fluorescence 635 nm, primary screen (AID 1181); conditions: higher = more signal;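 further: score merges 667 nm emission and signal to noise over triplicate slides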
[11] = system: XIP peptide (Xip251-270) binding; assay: XIP fragment 251-270 binding compounds – biochemical, small-molecule microarray, fluorescence 635/667 nm, 0.1 µg/mL protein, primary screen (AID 1182); conditions: fluorescent protein binding, 635 nm, higher = more signal, called active from +8 up or from −8 down
[12] = system: XIP peptide (Xip251-270); assay: compounds binding XIP fragment 251-270 – biochemical, small-molecule microarray, fluorescence 635/667 nm, 0.5 µg/mL protein, primary screen (AID 1183); conditions: fluorescence 635 nm, higher = more signal
[13] = blood-stage malaria parasite viability loss – strain 3D7, DAPI fluorescence, 100 nL, primary screen (AID 1184);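 further: parasites grown inside human red blood cells in medium with human serum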; conditions: P. falciparum 3D7 growth, 3 d, higher = more signal
[14] = target: Homeobox protein Hox-A13 (Mus musculus) (UniProt Q62424); assay: disruptors of Hoxa13 oligonucleotide interaction – biochemical, fluorescence polarization, labeled oligonucleotide, primary screen (AID 1185); conditions: Hoxa13:DNA binding, 15 min, higher = more signal, called active from +8 up or from −8 down
[15] = blockers of DNA damage checkpoint Chk1 activation – imaging, HeLa, hydroxyurea, phospho-Chk1 antibody, percent positive cells, primary screen (AID 1186); conditions: hydroxyurea-induced phospho-Chk1 immunofluorescence imaging, higher = more signal
[16] = blockers of DNA damage checkpoint Chk1 activation – imaging, HeLa, hydroxyurea, phospho-Chk1 nuclear intensity, primary screen (AID 1187); conditions: hydroxyurea-induced phospho-Chk1 immunofluorescence imaging, higher = more signal

Sequence of E3 ubiquitin-protein ligase XIAP (Homo sapiens) (P98170 whole entry, looked up, the tested form may be a part): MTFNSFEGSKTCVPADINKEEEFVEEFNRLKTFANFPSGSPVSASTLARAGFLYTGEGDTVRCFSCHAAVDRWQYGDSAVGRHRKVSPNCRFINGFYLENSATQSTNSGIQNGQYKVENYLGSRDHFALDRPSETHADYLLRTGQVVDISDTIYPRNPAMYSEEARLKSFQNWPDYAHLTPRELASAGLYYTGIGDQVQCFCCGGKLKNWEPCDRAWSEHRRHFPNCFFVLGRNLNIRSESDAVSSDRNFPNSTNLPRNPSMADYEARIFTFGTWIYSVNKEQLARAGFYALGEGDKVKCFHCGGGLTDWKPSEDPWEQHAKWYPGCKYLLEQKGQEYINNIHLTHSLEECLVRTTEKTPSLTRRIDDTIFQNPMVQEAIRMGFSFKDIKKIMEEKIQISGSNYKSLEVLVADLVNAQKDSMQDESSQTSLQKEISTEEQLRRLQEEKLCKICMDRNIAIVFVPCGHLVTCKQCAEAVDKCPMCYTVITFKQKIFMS
Sequence of Dihydroorotate dehydrogenase (quinone), mitochondrial (Plasmodium falciparum (isolate 3D7)) (Q08210 whole entry, looked up): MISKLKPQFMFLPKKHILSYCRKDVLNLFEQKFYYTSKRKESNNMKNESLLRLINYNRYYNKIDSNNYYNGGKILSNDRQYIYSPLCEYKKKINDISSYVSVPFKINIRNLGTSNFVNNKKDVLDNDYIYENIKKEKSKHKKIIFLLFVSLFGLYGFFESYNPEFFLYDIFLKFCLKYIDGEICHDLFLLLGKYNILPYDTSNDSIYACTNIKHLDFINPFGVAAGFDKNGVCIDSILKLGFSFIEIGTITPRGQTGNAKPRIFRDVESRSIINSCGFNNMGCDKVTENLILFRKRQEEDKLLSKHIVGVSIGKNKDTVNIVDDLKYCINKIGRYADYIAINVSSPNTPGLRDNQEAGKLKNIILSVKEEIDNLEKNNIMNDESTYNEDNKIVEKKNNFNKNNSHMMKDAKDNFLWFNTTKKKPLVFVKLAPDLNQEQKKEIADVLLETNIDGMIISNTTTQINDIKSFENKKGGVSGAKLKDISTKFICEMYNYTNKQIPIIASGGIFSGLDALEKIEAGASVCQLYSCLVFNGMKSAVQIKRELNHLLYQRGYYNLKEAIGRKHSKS
Sequence of Homeobox protein Hox-A13 (Mus musculus) (Q62424 whole entry, looked up): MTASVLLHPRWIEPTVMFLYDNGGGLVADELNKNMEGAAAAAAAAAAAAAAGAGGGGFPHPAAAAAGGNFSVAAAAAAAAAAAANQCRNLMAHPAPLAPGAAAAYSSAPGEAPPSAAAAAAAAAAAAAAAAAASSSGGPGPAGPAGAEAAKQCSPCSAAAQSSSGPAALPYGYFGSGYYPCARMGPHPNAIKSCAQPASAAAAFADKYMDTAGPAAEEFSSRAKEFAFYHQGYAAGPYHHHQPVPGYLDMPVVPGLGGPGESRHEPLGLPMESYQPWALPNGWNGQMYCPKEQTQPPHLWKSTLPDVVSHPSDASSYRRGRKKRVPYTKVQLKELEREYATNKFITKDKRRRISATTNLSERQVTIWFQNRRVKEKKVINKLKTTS

| SMILES | z-score [1] | z-score [2] | z-score [3] | composite z-score [4] | z-score [5] | z-score [6] | z-score [7] | z-score [8] | z-score [9] | composite z-score [10] | composite z-score [11] | composite z-score [12] | z-score [13] | z-score [14] | z-score [15] | z-score [16] |
| --- | --- | --- | --- | --- | --- | --- | --- | --- | --- | --- | --- | --- | --- | --- | --- | --- |
| C=CCN(Cc1ccccc1)C(=O)C1N(CCOCCO)C(=O)C2C(C(=O)O)C3C=CC21O3 (configuration not stated) | 0.649 and -0.0686 | -1.56 (inactive) and 0.494 (inactive) | 1.22 (inactive) and -0.234 (inactive) | -3.5 (inactive) and -0.648 (inactive) | -0.18 (inactive) | -1.46 (inactive) and 0.356 (inactive) | 1.55 (inactive) and 0.0673 (inactive) | 1.05 (inactive) and -0.12 (inactive) | 0.795 and -0.418 | -0.02 and -0.291 | 0.463 (inactive) and -0.202 (inactive) | -1.03 and -0.657 | -0.506 and -0.253 | 0.429 (inactive) and -0.659 (inactive) | -0.0844 (inactive) and 1.49 (inactive) | 0.031 (inactive) and 1.13 (inactive) |
| C=CCN(C(=O)C(c1cccs1)N(C(=O)/C=C\C(=O)O)c1c(Cl)cccc1CO)c1ccc(OC)cc1 (configuration not stated) | 0.154 and -2.56 | -2.07 (inactive) and -1.37 (inactive) | 1.02 (inactive) and -0.0953 (inactive) | -5.76 (inactive) and -2.28 (inactive) | -0.18 (inactive) | -0.736 (inactive) and 0.0288 (inactive) | 0.976 (inactive) and 0.515 (inactive) | 1.11 (inactive) and 0.57 (inactive) | 0.509 and -0.0282 | 0.0264 and -0.0795 | 0.861 (inactive) and 0.113 (inactive) | -0.457 and -1.04 | 0.734 and 1.62 | 0.171 (inactive) and -1.67 (inactive) | -0.0464 (inactive) and 0.245 (inactive) | 0.0355 (inactive) and 0.636 (inactive) |
| CC(C)CON=C1C[C@@H](O)[C@@H](O)[C@@H]2[C@@H]3C(=O)N(c4cccc(Oc5ccccc5)c4)C(=O)[C@@H]3CC[C@H]12 | 0.608 | 0.121 (inactive) | 0.768 (inactive) | -0.564 (inactive) | 0.34 (inactive) | 0.79 (inactive) | 0.85 (inactive) | 0.0947 (inactive) | 1.33 | -0.055 | 0.0483 (inactive) | 0.741 | -0.638 | 0.875 (inactive) |  |  |
| Cc1ccc(S(=O)(=O)OC[C@@H]2CN3[C@@H](CC[C@@H](C)[C@@H]3c3ccc(Br)cc3)C(=O)O2)cc1 | -0.928 and 0.711 | 0.212 (inactive) and 0.117 (inactive) | 0.0032 (inactive) and 0.781 (inactive) | -0.559 (inactive) and 0.188 (inactive) | 0.487 (inactive) and -0.139 (inactive) | -0.0273 (inactive) and 0.72 (inactive) | 0.393 (inactive) and -1.04 (inactive) | 0.521 (inactive) and -0.956 (inactive) | -0.109 and 0.607 | 1.69 and -0.0599 | 0.589 (inactive) and -0.699 (inactive) | 0.432 and 0.299 | -0.17 and -0.013 | 0.16 (inactive) and 0.956 (inactive) |  |  |
| CC[C@@H]1C(Sc2ccccc2)C(C(=O)O)[C@H](c2ccc(C)cc2)N1S(=O)(=O)c1ccc(C)cc1 (some centres not stated) | -0.706 and -0.917 | -0.28 (inactive) and -1.3 (inactive) | -0.567 (inactive) and 0.0522 (inactive) | 0.0392 (inactive) and -0.581 (inactive) | 0.133 (inactive) and 0.257 (inactive) | -0.112 (inactive) and -1.09 (inactive) | -0.604 (inactive) and -0.627 (inactive) | -0.106 (inactive) and 0.575 (inactive) | -1.17 and -0.637 | 0.287 and 0.382 | 1.07 (inactive) and -0.215 (inactive) | 0.278 and 0.605 | -0.606 and 0.251 | -5.66 (inactive) and -4.34 (inactive) | -0.114 (inactive) and -0.912 (inactive) | -0.369 (inactive) and -0.714 (inactive) |
| CC(C)C(=O)N[C@@H]1CCCN1C(=O)C=Cc1ccccc1 | -0.0786 | -1.17 (inactive) | -0.0492 (inactive) | -1.3 (inactive) | 0.286 (inactive) | -1.19 (inactive) | 0.595 (inactive) | -0.0803 (inactive) | 0.227 | -0.113 | 0.36 (inactive) | 0.473 | 1.99 | -1.68 (inactive) |  |  |
| CCOC(=O)NN=C1C[C@@H](O)[C@@H](O)[C@@H]2[C@@H]3C(=O)N(Cc4ccc5c(c4)OCO5)C(=O)[C@@H]3CC[C@@H]12 | 0.321 | -0.143 (inactive) | 0.591 (inactive) | -0.225 (inactive) | 0.246 (inactive) | 0.52 (inactive) | 0.69 (inactive) | 0.819 (inactive) | 0.457 | -0.492 | 0.483 (inactive) | 0.586 | 0.132 | -0.24 (inactive) |  |  |
| CCOC(=O)CCN1C(=O)[C@H]2[C@H]3[C@H](O)[C@H](O)CC(=NNC(=O)OCC)[C@@H]3CC[C@H]2C1=O | -0.346 | -0.762 (inactive) | -0.994 (inactive) | -0.31 (inactive) | -0.531 (inactive) | -0.382 (inactive) | 0.202 (inactive) | 0.526 (inactive) | -1.74 | 0.116 | 0.872 (inactive) | 0.466 | 2.07 | 0.0438 (inactive) |  |  |
| C=CCN(Cc1ccccc1)C(=O)C1N(C(C)(C)CO)C(=O)C2C(C(=O)O)C3C=CC21O3 (configuration not stated) | -0.767 and 0.937 | 0.424 (inactive) and -0.874 (inactive) | -0.796 (inactive) and 0.0609 (inactive) | 1.25 (inactive) and 0.316 (inactive) | -0.112 (inactive) and -0.193 (inactive) | -1.32 (inactive) and -0.417 (inactive) | -0.0429 (inactive) and 0.296 (inactive) | -0.0639 (inactive) and 0.0039 (inactive) | -0.699 and 0.447 | 0.0322 and -0.328 | 0.102 (inactive) and -0.207 (inactive) | 0.234 and -0.526 | 0.379 and -0.247 | -0.255 (inactive) and -0.187 (inactive) | -0.401 (inactive) and -0.113 (inactive) | -0.326 (inactive) and -0.297 (inactive) |
| C=CCN(C(=O)C(c1cccs1)N(CCOCCO)C(=O)/C=C\C(=O)O)c1ccc(OC)cc1 (configuration not stated) | 0.591 and 0.232 | -1.32 (inactive) and -1.58 (inactive) | 0.0173 (inactive) and 0.605 (inactive) | -1.05 (inactive) and -2.65 (inactive) | 1.07 (inactive) | -1.64 (inactive) and -1.09 (inactive) | 0.997 (inactive) and 1.72 (inactive) | 1.21 (inactive) and 2 (inactive) | 1.25 and 0.952 | 0.336 and -0.325 | -0.0498 (inactive) and -0.363 (inactive) | -0.371 and -1.72 | -0.305 and 0.0058 | 1.69 (inactive) and 0.807 (inactive) | -1.69 (inactive) and -0.75 (inactive) | -0.197 (inactive) and -0.573 (inactive) |
| C=CCN(CCCCC)C(=O)C1N(C(C)(C)CO)C(=O)C2C(C(=O)O)C3C=CC21O3 (configuration not stated) | -0.839 and -0.382 | 0.579 (inactive) and -0.295 (inactive) | -1.09 (inactive) and -0.64 (inactive) | 0.457 (inactive) and -0.446 (inactive) | -0.91 (inactive) and -1.08 (inactive) | -1.01 (inactive) and -1.15 (inactive) | -0.62 (inactive) and 0.193 (inactive) | -0.396 (inactive) and 0.2 (inactive) | -0.725 and -0.827 | -0.0387 and -0.245 | -0.53 (inactive) and -1 (inactive) | -0.417 and -1.97 | -0.0999 and 0.86 | -0.598 (inactive) and 0.0686 (inactive) | 0.0341 (inactive) and -0.15 (inactive) | 0.436 (inactive) and 0.287 (inactive) |
| O=C1C[C@]2(c3ccc([N+](=O)[O-])cc3)C(=O)N(Cc3ccccc3)c3cc(CO)ccc3[C@H]2N1C1CCCCC1 | 0.981 and -0.766 | -0.0998 (inactive) and -0.919 (inactive) | 0.0351 (inactive) and -0.743 (inactive) | -2.77 (inactive) and 0.496 (inactive) | 0.599 (inactive) and 1.21 (inactive) | 0.029 (inactive) and -0.21 (inactive) | 0.512 (inactive) and 0.2 (inactive) | 0.566 (inactive) and -0.0186 (inactive) | 0.702 and -0.966 | 2.56 and 0.144 | -0.182 (inactive) and 0.877 (inactive) | -0.242 and 0.519 | 1.04 and -1.97 | -1.48 (inactive) and -3.19 (inactive) | 0.112 (inactive) and -0.427 (inactive) | 0.357 (inactive) and -0.265 (inactive) |
